Columns and labels:
Test in all cases: log2 ratio of Biotin-Ahx-Ub-VS probe labelling (compound/DMSO); higher = less target engagement, active = hit call of the paper (q ≤ 0.05, log2 ratio ≤ -1)
Conditions in all cases: treatment time: 3 h
[1] = compound: CCC1N(CCc2sccc12)C(=O)CCl
How it was run: (§1)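 HEK293T lysate (495 µg per sample, in Tris/CHAPS/IGEPAL buffer with protease inhibitors) was treated in triplicate with compound at 50 or 200 µM or with DMSO for 3 h. It was then treated with Biotin-Ahx-Ub-VS (0.5 µM final) for 1 h. Labelled DUBs were NeutrAvidin-enriched, digested with LysC and trypsin, and run by diaPASEF LC-MS/MS. Median-normalised label-free quantities gave average log2 ratios compound/DMSO by unpaired t-test, using proteins with ≥2 unique peptides.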

[2] = compound: CN1c2ccccc2C(CS1(=O)=O)NC(=O)CCl
How it was run: as §1

[3] = compound: Cl.ClCC(=O)N1CCc2ncncc2C1
How it was run: as §1

[4] = compound: Cl.Cn1ncc2C(CCCc12)NC(=O)CCl
How it was run: as §1

[5] = compound: ClCC(=O)NC1CCOc2ccccc12
How it was run: as §1

[6] = compound: ClCC(=O)NC1CCCc2ccccc12
How it was run: (§2)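 The values are mean compound-versus-vehicle ratios derived by unpaired t-test. For 3 h, triplicate HEK293T lysate samples (495 µg each) were treated with compound at a series of concentrations or with vehicle, after which Biotin-Ahx-Ub-VS was added to 0.5 µM final for 1 h. Labelled deubiquitinases were enriched with NeutrAvidin, digested with LysC and trypsin, and analysed by diaPASEF LC-MS/MS. Ratios are log2 values from global-median-normalised Spectronaut label-free quantities, using proteins with two or more unique peptides.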

[7] = compound: ClCC(=O)N[C@@H]1CCCc2ccccc12
How it was run: as §2

[8] = compound: ClCC(=O)N[C@H]1CCCc2ccccc12
How it was run: as §2

[9] = compound: CCC1N(CCc2cc(OC)c(Cl)cc12)C(=O)CCl
How it was run: as §1

[10] = compound: CCCC1N(CCc2cc(OC)c(OC)cc12)C(=O)CCl
How it was run: as §1

[11] = compound: CN(Cc1cccc(Br)c1)C(=O)CCl
How it was run: as §1

[12] = compound: CN(Cc1cccc(OCc2ccccc2C)c1)C(=O)CCl
How it was run: as §1

[13] = compound: CN(Cc1ccccc1)C(=O)CCl
How it was run: as §1

[14] = compound: COc1ccc(CN(C)C(=O)CCl)cc1
How it was run: as §1

[15] = compound: COc1cccc(CN(CCCc2ccccc2)C(=O)CCl)c1
How it was run: as §1

[16] = compound: ClCC(=O)N1CCc2cc(Cl)c(Cl)cc2C1
How it was run: as §1

[17] = compound: ClCC(=O)N1CCc2nc(ncc2C1)-c1ccccc1
How it was run: as §1

[18] = compound: ClCC(=O)N1CCc2nocc2C1
How it was run: as §1

[19] = compound: ClCC(=O)N1CCc2scc(Br)c2C1
How it was run: as §1

[20] = compound: ClCC(=O)NC(C1CCCC1)c1cccs1
How it was run: as §1

Measured: log2 ratio of Biotin-Ahx-Ub-VS probe labelling

UniProt Q5T2D3
Chain of UniProt Q5T2D3 (Q5T2D3 whole entry): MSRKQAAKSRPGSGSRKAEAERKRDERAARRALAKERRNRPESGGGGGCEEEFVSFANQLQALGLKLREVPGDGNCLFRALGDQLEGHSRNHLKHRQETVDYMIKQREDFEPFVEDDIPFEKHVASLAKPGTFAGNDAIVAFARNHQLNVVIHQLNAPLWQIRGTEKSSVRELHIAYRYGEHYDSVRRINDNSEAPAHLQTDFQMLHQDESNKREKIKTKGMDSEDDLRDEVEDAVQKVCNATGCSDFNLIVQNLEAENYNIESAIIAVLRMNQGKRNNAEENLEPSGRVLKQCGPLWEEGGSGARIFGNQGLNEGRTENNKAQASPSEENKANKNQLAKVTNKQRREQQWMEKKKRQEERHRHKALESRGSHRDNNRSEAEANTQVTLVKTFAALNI
inactive: [1]; compound concentration: 50uM -0.152 | [1]; compound concentration: 200uM -0.102 | [2]; compound concentration: 50uM -0.294 | [2]; compound concentration: 200uM -0.292 | [3]; compound concentration: 50uM -0.0797 | [3]; compound concentration: 200uM -0.274 | [4]; compound concentration: 50uM -0.136 | [4]; compound concentration: 200uM 0.135 | [5]; compound concentration: 50uM -0.0283 | [5]; compound concentration: 200uM -0.137 | [6]; compound concentration: 0.78uM -0.198 | [6]; compound concentration: 1.56uM -0.0928 | [6]; compound concentration: 3.13uM -0.11 | [6]; compound concentration: 6.25uM -0.192 | [6]; compound concentration: 12.5uM -0.113 | [6]; compound concentration: 25uM 0.0408 | [6]; compound concentration: 50uM -0.0723 | [6]; compound concentration: 100uM -0.0612 | [6]; compound concentration: 200uM -0.179 | [7]; compound concentration: 0.78uM -0.153 | [7]; compound concentration: 1.56uM -0.131 | [7]; compound concentration: 3.13uM -0.0877 | [7]; compound concentration: 6.25uM -0.0936 | [7]; compound concentration: 12.5uM -0.0592 | [7]; compound concentration: 25uM -0.125 | [7]; compound concentration: 50uM -0.234 | [7]; compound concentration: 100uM -0.0551 | [7]; compound concentration: 200uM -0.296 | [8]; compound concentration: 0.78uM -0.237 | [8]; compound concentration: 1.56uM -0.21 | [8]; compound concentration: 3.13uM -0.232 | [8]; compound concentration: 6.25uM -0.0509 | [8]; compound concentration: 12.5uM 0.00779 | [8]; compound concentration: 25uM -0.0485 | [8]; compound concentration: 50uM 0.0602 | [8]; compound concentration: 100uM 0.0541 | [8]; compound concentration: 200uM -0.193 | [9]; compound concentration: 50uM 0.0656 | [9]; compound concentration: 200uM -0.0849 | [10]; compound concentration: 50uM -0.315 | [10]; compound concentration: 200uM -0.497 | [11]; compound concentration: 50uM 0.00241 | [11]; compound concentration: 200uM -0.212 | [12]; compound concentration: 50uM -0.549 | [12]; compound concentration: 200uM -0.332 | [13]; compound concentration: 50uM -0.381 | [13]; compound concentration: 200uM -0.198 | [14]; compound concentration: 50uM -0.229 | [14]; compound concentration: 200uM 0.0599 | [15]; compound concentration: 50uM -0.157 | [15]; compound concentration: 200uM -0.202 | [16]; compound concentration: 50uM 0.0943 | [16]; compound concentration: 200uM -0.112 | [17]; compound concentration: 50uM 0.0194 | [17]; compound concentration: 200uM -0.186 | [18]; compound concentration: 50uM -0.173 | [18]; compound concentration: 200uM -0.329 | [19]; compound concentration: 50uM -0.0373 | [19]; compound concentration: 200uM 0.0195 | [20]; compound concentration: 50uM -0.0592 | [20]; compound concentration: 200uM -0.12

COPS5 (UniProt Q92905)
Chain of UniProt Q92905 (Q92905 whole entry, looked up): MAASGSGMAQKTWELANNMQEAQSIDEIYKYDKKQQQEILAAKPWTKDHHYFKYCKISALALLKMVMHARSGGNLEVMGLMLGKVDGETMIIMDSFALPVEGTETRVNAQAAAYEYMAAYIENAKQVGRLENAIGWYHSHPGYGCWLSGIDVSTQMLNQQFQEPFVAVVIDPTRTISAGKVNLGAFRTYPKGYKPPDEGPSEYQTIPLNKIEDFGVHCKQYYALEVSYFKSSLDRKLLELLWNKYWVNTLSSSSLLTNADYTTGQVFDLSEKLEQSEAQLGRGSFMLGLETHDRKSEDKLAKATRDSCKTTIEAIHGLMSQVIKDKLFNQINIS
inactive: [1]; compound concentration: 50uM -0.164 | [1]; compound concentration: 200uM 0.0997 | [2]; compound concentration: 50uM -0.182 | [2]; compound concentration: 200uM 0.168 | [3]; compound concentration: 50uM -0.296 | [3]; compound concentration: 200uM -0.179 | [4]; compound concentration: 50uM -0.177 | [4]; compound concentration: 200uM -0.131 | [5]; compound concentration: 50uM 0.175 | [5]; compound concentration: 200uM -0.0253 | [6]; compound concentration: 0.78uM 0.0364 | [6]; compound concentration: 1.56uM -0.0289 | [6]; compound concentration: 3.13uM -0.0264 | [6]; compound concentration: 6.25uM 0.0604 | [6]; compound concentration: 12.5uM -0.134 | [6]; compound concentration: 25uM -0.0881 | [6]; compound concentration: 50uM -0.183 | [6]; compound concentration: 100uM -0.315 | [6]; compound concentration: 200uM -0.041 | [7]; compound concentration: 0.78uM -0.237 | [7]; compound concentration: 1.56uM -0.152 | [7]; compound concentration: 3.13uM -0.15 | [7]; compound concentration: 6.25uM 0.209 | [7]; compound concentration: 12.5uM -0.0611 | [7]; compound concentration: 25uM -0.26 | [7]; compound concentration: 50uM -0.29 | [7]; compound concentration: 100uM -0.155 | [7]; compound concentration: 200uM 0.052 | [8]; compound concentration: 0.78uM -0.209 | [8]; compound concentration: 1.56uM 0.0351 | [8]; compound concentration: 3.13uM -0.059 | [8]; compound concentration: 6.25uM -0.0717 | [8]; compound concentration: 12.5uM 0.171 | [8]; compound concentration: 25uM 0.148 | [8]; compound concentration: 50uM -0.0575 | [8]; compound concentration: 100uM 0.0499 | [8]; compound concentration: 200uM -0.0918 | [9]; compound concentration: 50uM 0.0938 | [9]; compound concentration: 200uM 0.311 | [10]; compound concentration: 50uM -0.111 | [10]; compound concentration: 200uM 0.0826 | [11]; compound concentration: 50uM 0.118 | [11]; compound concentration: 200uM -0.11 | [12]; compound concentration: 50uM -0.375 | [12]; compound concentration: 200uM -0.104 | [13]; compound concentration: 50uM -0.103 | [13]; compound concentration: 200uM 0.0593 | [14]; compound concentration: 50uM 0.00458 | [14]; compound concentration: 200uM -0.13 | [15]; compound concentration: 50uM -0.0338 | [15]; compound concentration: 200uM -0.0977 | [16]; compound concentration: 50uM -0.307 | [16]; compound concentration: 200uM -0.222 | [17]; compound concentration: 50uM -0.406 | [17]; compound concentration: 200uM 0.395 | [18]; compound concentration: 50uM -0.35 | [18]; compound concentration: 200uM 0.152 | [19]; compound concentration: 50uM -0.23 | [19]; compound concentration: 200uM -0.704 | [20]; compound concentration: 50uM 0.21 | [20]; compound concentration: 200uM -0.0541

Source: the supplement of paper PMC11732987, “Enantioselective OTUD7B fragment discovery through chemoproteomics screening and high-throughput optimisation” (Communications Chemistry, 2025)
